Compound activity from PubChem BioAssay.
Only some compounds are listed: those with a hit (about 2.9% of all), similar ones and a draw of the others.
EPAC1 agonist: validation of human EPAC1 agonists. O95398. EPAC1 Rap1b BODIPY-GDP exchange, fluorescence. Potency, µM, for the others: max response, positive = active, usual class: activators. 16,000 compounds, 1% hits. AID 1645883; further: nearly all actives have a fitted effect of over 70% in size
EPAC2 antag: human EPAC2 antagonism, validation | Q8WZA2 | EPAC2 Rap1B BODIPY-GDP exchange, fluorescence | Potency, µM (titrated, usually from 112 µM), without a hit: top-dose activity, negative = inhibition, most hits filed as inhibitors | 16,000 compounds, 1.7% hits | AID 1645886;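 further: 100% = activation by cAMP agonist control; nearly all actives have a fitted effect of over 40% in size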
Target sequence (Q8WZA2 whole entry, looked up): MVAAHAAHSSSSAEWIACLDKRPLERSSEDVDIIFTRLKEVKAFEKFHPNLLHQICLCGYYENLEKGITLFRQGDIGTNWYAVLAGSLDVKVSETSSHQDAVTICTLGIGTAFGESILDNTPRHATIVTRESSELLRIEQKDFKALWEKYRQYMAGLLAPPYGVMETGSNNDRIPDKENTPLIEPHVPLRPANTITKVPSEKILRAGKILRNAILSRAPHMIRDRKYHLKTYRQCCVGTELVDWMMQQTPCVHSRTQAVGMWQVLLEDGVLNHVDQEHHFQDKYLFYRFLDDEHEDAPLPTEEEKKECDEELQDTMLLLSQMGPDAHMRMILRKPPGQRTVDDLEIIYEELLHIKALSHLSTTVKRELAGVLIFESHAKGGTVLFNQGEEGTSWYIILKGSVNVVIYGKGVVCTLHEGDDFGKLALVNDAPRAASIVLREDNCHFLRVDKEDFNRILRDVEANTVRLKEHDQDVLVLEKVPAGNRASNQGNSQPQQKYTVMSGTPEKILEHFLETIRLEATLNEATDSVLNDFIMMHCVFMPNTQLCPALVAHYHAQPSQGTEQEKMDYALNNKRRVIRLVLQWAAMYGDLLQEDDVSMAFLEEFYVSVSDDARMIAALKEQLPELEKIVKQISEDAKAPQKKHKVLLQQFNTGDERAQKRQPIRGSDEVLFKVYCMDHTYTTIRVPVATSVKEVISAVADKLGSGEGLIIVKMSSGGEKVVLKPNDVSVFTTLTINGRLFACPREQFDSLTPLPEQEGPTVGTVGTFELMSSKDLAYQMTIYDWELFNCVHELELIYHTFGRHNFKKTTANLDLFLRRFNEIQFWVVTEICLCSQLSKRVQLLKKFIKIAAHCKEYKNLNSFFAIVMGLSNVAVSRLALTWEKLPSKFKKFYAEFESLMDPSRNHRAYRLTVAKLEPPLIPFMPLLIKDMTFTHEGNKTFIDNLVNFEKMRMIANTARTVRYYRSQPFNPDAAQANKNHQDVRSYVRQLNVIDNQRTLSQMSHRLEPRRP
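Fluorescent exchange read-out: 100 nM EPAC2 with 250 nM RAP1B–BODIPY-GDP and 50 uM GDP; BODIPY-GDP release lowers fluorescence. Read at 480/540 nm every 5 min for 30 min at room temperature; normalized to 6.5 mM cAMP.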
An asterisk follows results filed as active; ? = inconclusive; ! = a repeat was not active. The call rests on the fitted dose curve; in most records, active means well fitted curve in the direction sought with a large enough effect; inconclusive means small, poorly fitted or top-dose-only effect, or another doubt; inactive means no such curve, though single readings can be large; an effect the other way counts as inactive or inconclusive. Unless noted, on the % scale 0 is the no-effect control and ±100 the full control effect; potency means the concentration at half of the fitted maximal effect.

SMILES	EPAC1 agonist	EPAC2 antag
Cc1ccc(F)cc1S(=O)(=O)NCc1nc(N2CCCC2)c2cccc(C)c2n1	-1%	-30%
N=C(N)c1ccc(OCCCOc2ccc(C(=N)N)cc2Br)c(Br)c1	-1%	21%
CC[C@]1(c2ncc[nH]2)Cc2ccccc2O1	6%	16µM*
COc1ccc(C(C)=O)cc1	14%	-29%
CCOC(=O)C1=C(C)NC(C)=C(C(=O)OCC)C1c1c(F)c(F)c(F)c(F)c1F	-23%	35µM*
COc1ccc(-c2oc3ccccc3c(=O)c2O)cc1OC	6%	-10%
Nc1cc(N)cc(N)c1	10%	56µM*
O=C1NC(=O)/C(=C/c2ccc3nccnc3c2)S1	-8%	-12%
CCCc1c(OCCCOc2ccc(OCC(=O)O)cc2)ccc(CC=O)c1O	-31%	45µM*
CO/N=C(\C(=O)N[C@@H]1C(=O)N2C(C(=O)[O-])=C(C[n+]3ccc(N)n3CCO)CS[C@H]12)c1csc(N)n1	1%	15%
CO[C@H]1C=CO[C@@]2(C)Oc3c(C)c(O)c4c(O)c(c5c(c4c3C2=O)=NC2(CCN(CC(C)C)CC2)N=5)NC(=O)/C(C)=C\C=C/[C@H](C)[C@H](O)[C@@H](C)[C@@H](O)[C@@H](C)[C@H](OC(C)=O)[C@@H]1C	-31%	?
COc1cc(-c2cc(C)c3cccc(OC)c3n2)cc2c1OCCN(C(=O)CCn1ccc(C)n1)C2	1%	-2%
O=c1c(-c2cccs2)nc2cnc(N3CCOCC3)nc2n1Cc1cccs1	10%	6%
C=C[C@]1(C)C[C@@H](OC(=O)CSC(C)(C)CNC(=O)[C@H](N)C(C)C)[C@]2(C)[C@H](C)CC[C@]3(CCC(=O)[C@H]32)[C@@H](C)[C@@H]1O	-6%	-25%
COc1c(-c2ccccc2)oc2c(ccc3occc32)c1=O	?	4.5µM*
Cc1c(CC(C)(C)C(=O)O)n(Cc2ccc(Cl)cc2)c2ccc(F)cc12	-9%	45µM*
NCCC(=O)[N-][C@@H](Cc1cnc[nH]1)C(=O)O.[Zn]	17%	30%
O=C(Nc1ccc(Cl)cc1)Nc1ccc(Cl)c(Cl)c1	-4%	?
Cc1ccnn1CC(=O)N1CCOc2c(cc(-c3csc4ccccc34)cc2OC2CCOC2)C1 (stereo unspecified)	15%	?
CN1CCN(c2ncc3nc(-c4cn(C)c5ccccc45)c(=O)n(CCc4ccccc4)c3n2)CC1	-7%	-25%
CC(=O)OC1c2c(ccc3ccc(=O)oc23)OC(C)(C)C1OC(=O)CC(C)C (stereo unspecified)	-113%	40µM*
COc1cc(OC)c2nc(-c3cc4c(c(OC)c3)OCCN(Cc3cn(C)nc3C)C4)cc(C)c2c1	4%	-6%
COc1ccccc1-c1nc(N(C)Cc2ccco2)c2ccccc2n1	-1%	?
O=C(c1csnn1)N1CCC2(CC1)CN(c1ccccc1)C2	-38%	-9%
Cc1cc(-c2ccnc(-n3ncc(C(=O)NCC4COCCO4)c3C)n2)c(C)s1 (stereo unspecified)	-10%	-9%
SMILES	EPAC1 agonist	EPAC2 antag
COc1ccc(/C=C/C(=O)c2ccc(OC)cc2OC)cc1	14%	16µM*
CCC1(C2CCN(Cc3ccc(OC)cc3)CC2)NC(=O)N(CC2COc3ccccc3O2)C1=O (stereo unspecified)	-5%	-2%
COc1ccc2[nH]cc(CCNc3ccnc(-c4ccoc4)n3)c2c1	-59%	89µM*
CCN(CC)CCNC(=O)c1cnn(-c2nccc(-c3cc4ccccc4o3)n2)c1C	-5%	-7%
CCC(C)[C@H]1COCCS(=O)(=O)N1Cc1ccc(Cl)cc1Cl (stereo partly specified)	-30%	28µM*
COC(=O)[C@@]1(C)CCC[C@@]2(C)c3ccc(O)c(C(C)C)c3CCC21 (stereo partly specified)	-38%	?
O=C(c1csnn1)N1CCC2(CC1)CN(c1cccc(-c3ccccc3)c1)C2	100µM*	?
Cc1ccccc1C(=O)N1CCc2c(cnc(C)c2CNC(=O)c2ccc3c(c2)OCO3)C1	0%	12%
CCC(C)[C@H]1COCCS(=O)(=O)N1Cc1ccc(Br)cc1 (stereo partly specified)	-124%	10µM*
COc1ccccc1N1CCN(c2nc(CNC(=O)C3CC34CCCC4)nc3ccccc23)CC1 (stereo unspecified)	14%	?
COc1cc(OC)c(OC)cc1CN1CCCC(n2cc(C(=O)N3CCCCC3)nn2)C1 (stereo unspecified)	-23%	12%
Oc1c(Cl)cc(Cl)cc1Sc1cc(Cl)cc(Cl)c1O	-9%	56µM*
O=S(c1cc(Cl)cc(Cl)c1O)c1cc(Cl)cc(Cl)c1O	-3%	?
Cc1oc(-c2ccccc2NC(=O)C2CCC2)nc1CNC(=O)c1ccccn1	6%	-16%
COc1ccccc1C(=O)Nc1cccc(N2CCC(NCc3cnn(-c4ccccc4)n3)CC2)c1	11%	-9%
O=C(NCCc1ccccn1)c1cnn(-c2ncc3c(n2)-c2ccccc2CC3)c1C1CC1	5%	-37%
COc1cccc2c1C(=O)c1c(O)c3c(c(O)c1C2=O)C[C@@](O)(C(=O)CO)C[C@@H]3O[C@H]1C[C@H](N)[C@H](O[C@@H]2CCCCO2)[C@H](C)O1	22%	136%
Clc1ccc(C(Cn2ccnc2)OCc2c(Cl)cccc2Cl)c(Cl)c1 (stereo unspecified)	40µM*!	?
C=CCCCCCCCCCCCC(O)CC(O)CO (stereo unspecified) (tested in a mixture with another compound)	-143%	40µM*
COc1ccc(-c2nc3cc(F)ccc3cc2CN(C(=O)c2cccc(OC)c2)C2CC2)cc1	-1%	1%
COc1ccc(C(=O)NCC2Cc3cc(C)cc(-c4cc(C(C)=O)ccc4F)c3O2)c(OC)c1OC (stereo unspecified)	-3%	-29%
COc1ncc2nc(-c3cccs3)c(=O)n(CCC#N)c2n1	-31%	-20%
